Legend:
[1] = biological target: Rho-associated protein kinase 1 (Homo sapiens) (UniProt Q13464); settings: at 1 µM;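 note: reported values are mean percent inhibition of ROCK1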
[2] = biological target: Rho-associated protein kinase 2 (Homo sapiens) (UniProt O75116); settings: at 0.1 µM
[3] = biological target: Rho-associated protein kinase 2 (Homo sapiens) (UniProt O75116); settings: at 1 µM
[4] = biological target: Ribosomal protein S6 kinase alpha-1 (Homo sapiens) (UniProt Q15418); settings: at 0.1 µM
[5] = biological target: Ribosomal protein S6 kinase alpha-1 (Homo sapiens) (UniProt Q15418); settings: at 1 µM
[6] = biological target: Ribosomal protein S6 kinase alpha-3 (Homo sapiens) (UniProt P51812); settings: at 0.1 µM
[7] = biological target: Ribosomal protein S6 kinase alpha-3 (Homo sapiens) (UniProt P51812); settings: at 1 µM
[8] = biological target: Ribosomal protein S6 kinase alpha-2 (Homo sapiens) (UniProt Q15349); settings: at 0.1 µM
[9] = biological target: Ribosomal protein S6 kinase alpha-2 (Homo sapiens) (UniProt Q15349); settings: at 1 µM
[10] = biological target: Ribosomal protein S6 kinase alpha-6 (Homo sapiens) (UniProt Q9UK32); settings: at 0.1 µM;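 note: reported value is the mean inhibition of RSK4, from the GSK PKIS kinase inhibitor screen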
Chain of Ribosomal protein S6 kinase alpha-6 (Homo sapiens) (Q9UK32 whole entry): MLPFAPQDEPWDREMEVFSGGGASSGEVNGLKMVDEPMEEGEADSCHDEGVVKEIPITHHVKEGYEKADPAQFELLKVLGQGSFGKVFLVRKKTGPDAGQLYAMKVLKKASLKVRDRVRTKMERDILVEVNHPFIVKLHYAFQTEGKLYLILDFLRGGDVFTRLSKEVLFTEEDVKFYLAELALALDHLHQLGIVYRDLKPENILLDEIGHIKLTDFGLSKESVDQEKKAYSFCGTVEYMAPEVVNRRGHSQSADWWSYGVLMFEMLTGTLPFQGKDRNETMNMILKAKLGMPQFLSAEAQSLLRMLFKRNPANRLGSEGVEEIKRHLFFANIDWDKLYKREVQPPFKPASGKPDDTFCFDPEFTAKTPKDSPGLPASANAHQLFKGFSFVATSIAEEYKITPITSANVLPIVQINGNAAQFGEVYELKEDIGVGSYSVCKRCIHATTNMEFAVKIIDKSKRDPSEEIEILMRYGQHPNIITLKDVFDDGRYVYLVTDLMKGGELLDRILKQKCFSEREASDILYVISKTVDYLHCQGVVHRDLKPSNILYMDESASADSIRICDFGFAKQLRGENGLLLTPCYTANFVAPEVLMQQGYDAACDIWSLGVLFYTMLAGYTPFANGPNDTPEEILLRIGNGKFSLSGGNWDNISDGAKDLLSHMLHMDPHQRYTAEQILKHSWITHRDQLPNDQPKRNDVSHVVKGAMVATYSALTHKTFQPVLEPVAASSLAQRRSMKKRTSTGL

Chain of Rho-associated protein kinase 2 (Homo sapiens) (O75116 whole entry, looked up): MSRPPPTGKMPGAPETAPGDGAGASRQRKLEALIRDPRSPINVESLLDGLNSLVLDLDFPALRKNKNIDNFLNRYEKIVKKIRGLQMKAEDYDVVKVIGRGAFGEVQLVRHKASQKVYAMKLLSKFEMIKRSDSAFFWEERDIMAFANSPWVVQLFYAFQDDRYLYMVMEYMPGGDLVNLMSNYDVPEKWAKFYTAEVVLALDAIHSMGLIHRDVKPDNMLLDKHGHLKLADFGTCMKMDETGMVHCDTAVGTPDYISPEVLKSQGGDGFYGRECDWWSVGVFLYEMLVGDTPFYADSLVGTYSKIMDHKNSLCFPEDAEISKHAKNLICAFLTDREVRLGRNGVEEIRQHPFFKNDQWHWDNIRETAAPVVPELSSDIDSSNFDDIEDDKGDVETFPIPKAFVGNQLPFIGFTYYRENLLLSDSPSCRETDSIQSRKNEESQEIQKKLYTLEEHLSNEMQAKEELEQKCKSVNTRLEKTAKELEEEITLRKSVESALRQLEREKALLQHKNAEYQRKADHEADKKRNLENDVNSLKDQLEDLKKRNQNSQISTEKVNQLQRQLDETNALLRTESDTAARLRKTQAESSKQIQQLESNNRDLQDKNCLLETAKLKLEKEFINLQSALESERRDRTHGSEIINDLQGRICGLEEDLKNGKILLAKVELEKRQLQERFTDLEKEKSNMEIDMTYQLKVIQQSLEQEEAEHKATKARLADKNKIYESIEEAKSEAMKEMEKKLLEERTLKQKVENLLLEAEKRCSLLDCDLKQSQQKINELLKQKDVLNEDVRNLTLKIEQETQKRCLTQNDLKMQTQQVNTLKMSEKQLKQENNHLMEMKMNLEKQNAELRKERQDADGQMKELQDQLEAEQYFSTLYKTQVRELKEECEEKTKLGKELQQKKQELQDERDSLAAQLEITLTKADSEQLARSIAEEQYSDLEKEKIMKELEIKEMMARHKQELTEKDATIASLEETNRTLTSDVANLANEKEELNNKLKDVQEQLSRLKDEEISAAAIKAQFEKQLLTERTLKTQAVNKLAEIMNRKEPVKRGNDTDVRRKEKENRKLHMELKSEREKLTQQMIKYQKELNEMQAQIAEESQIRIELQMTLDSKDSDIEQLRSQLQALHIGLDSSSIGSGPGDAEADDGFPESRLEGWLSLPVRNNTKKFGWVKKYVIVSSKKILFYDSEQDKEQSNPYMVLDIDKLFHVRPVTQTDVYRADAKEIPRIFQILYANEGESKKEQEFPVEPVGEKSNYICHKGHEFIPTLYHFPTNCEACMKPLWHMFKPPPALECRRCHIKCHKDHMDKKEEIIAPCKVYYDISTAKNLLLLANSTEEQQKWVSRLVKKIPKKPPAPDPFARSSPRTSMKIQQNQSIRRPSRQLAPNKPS
Chain of Ribosomal protein S6 kinase alpha-1 (Homo sapiens) (Q15418 whole entry): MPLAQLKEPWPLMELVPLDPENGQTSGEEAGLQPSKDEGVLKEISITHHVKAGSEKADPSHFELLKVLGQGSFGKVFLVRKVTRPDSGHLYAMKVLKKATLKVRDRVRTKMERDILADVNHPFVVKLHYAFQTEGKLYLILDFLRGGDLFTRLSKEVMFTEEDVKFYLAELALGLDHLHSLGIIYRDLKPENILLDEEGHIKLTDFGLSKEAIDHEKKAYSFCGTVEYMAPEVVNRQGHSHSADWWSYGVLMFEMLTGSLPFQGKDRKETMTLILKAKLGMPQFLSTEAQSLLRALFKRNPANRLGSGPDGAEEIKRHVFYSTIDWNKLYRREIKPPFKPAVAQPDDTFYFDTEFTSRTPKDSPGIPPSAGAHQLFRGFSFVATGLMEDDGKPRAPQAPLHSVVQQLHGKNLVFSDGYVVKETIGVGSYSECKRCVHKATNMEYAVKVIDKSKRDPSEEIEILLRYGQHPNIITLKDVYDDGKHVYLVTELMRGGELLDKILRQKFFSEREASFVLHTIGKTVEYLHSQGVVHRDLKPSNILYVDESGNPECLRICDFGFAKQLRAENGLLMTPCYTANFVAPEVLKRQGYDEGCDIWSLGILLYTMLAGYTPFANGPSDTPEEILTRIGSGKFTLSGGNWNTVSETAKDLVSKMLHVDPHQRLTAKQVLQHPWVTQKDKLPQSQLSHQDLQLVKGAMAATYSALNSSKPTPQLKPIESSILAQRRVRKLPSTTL
Chain of Ribosomal protein S6 kinase alpha-3 (Homo sapiens) (P51812 whole entry): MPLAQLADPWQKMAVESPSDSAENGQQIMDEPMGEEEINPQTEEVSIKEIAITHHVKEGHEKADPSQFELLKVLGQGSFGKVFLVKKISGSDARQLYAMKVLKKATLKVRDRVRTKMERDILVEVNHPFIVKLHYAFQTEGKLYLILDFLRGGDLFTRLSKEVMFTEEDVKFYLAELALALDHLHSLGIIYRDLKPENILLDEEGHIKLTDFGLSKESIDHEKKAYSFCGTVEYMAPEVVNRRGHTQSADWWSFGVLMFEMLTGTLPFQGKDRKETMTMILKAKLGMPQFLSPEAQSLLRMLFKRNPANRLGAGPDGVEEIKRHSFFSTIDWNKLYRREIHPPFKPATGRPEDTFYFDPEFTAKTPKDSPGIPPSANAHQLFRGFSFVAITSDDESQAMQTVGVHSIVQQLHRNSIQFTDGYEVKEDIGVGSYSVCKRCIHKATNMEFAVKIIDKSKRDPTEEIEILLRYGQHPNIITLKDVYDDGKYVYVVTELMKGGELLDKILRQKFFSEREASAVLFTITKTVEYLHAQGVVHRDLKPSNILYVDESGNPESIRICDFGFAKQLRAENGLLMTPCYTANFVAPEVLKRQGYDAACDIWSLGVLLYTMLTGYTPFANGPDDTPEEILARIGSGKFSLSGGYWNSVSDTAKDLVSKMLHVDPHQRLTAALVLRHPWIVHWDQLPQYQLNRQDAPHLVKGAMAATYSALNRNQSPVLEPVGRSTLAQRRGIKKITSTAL
Chain of Rho-associated protein kinase 1 (Homo sapiens) (Q13464 2-1354 limits assumed): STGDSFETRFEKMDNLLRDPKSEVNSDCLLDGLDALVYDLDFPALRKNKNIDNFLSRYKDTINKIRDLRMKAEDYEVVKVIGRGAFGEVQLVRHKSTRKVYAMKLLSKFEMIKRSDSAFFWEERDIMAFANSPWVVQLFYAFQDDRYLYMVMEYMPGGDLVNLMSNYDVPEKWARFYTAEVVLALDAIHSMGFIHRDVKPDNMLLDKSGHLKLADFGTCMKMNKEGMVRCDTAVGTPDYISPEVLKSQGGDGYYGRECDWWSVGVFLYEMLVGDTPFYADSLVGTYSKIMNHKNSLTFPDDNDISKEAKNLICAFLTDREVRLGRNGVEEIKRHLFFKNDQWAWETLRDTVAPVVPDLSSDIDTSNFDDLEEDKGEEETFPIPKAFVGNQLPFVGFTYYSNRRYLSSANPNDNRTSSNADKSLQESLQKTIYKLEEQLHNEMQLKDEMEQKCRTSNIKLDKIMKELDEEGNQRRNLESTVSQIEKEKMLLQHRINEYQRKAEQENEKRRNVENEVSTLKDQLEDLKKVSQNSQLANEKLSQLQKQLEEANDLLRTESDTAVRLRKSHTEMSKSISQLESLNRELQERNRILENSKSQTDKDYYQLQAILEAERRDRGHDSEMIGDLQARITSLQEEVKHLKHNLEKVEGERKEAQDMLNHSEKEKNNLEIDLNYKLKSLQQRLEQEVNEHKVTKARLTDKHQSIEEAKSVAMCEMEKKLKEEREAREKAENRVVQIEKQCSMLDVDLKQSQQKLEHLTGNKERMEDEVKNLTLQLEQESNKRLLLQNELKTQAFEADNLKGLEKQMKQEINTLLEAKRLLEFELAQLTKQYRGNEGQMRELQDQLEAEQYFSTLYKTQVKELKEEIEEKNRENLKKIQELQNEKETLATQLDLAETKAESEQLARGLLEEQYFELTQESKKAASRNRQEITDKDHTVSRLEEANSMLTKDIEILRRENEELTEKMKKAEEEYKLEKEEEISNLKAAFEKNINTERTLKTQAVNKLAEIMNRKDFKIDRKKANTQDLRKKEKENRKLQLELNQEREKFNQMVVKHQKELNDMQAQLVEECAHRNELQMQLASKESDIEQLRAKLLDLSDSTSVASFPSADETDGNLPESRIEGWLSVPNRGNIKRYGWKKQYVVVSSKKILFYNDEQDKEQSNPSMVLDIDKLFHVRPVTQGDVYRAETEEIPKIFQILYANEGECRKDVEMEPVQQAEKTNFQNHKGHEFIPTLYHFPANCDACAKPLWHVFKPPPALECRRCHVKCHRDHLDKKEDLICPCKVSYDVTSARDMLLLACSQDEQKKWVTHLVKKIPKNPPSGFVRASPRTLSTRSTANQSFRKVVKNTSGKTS

| SMILES | inhibition [1] [%] | inhibition [2] [%] | inhibition [3] [%] | inhibition [4] [%] | inhibition [5] [%] | inhibition [6] [%] | inhibition [7] [%] | inhibition [8] [%] | inhibition [9] [%] | inhibition [10] [%] |
| --- | --- | --- | --- | --- | --- | --- | --- | --- | --- | --- |
| COc1cccc(COc2cc(-n3cnc4ccccc43)sc2C(N)=O)c1 | -0.3 | -0.06 | 0.84 | 0.37 | 0.21 | 0.89 | -1.45 | -0.15 | 1.4 | 1.09 |
| Fc1ccc(-c2ncn(C3CCNCC3)c2-c2ccnc(Oc3ccccc3)n2)cc1 | 1.62 | -0.24 | 0.28 | -0.66 | -0.32 | -1.31 | -1.67 | 1.35 | 0.51 | -0.22 |
| NS(=O)(=O)c1ccc(N/C=C2\C(=O)Nc3ccc4ncsc4c32)cc1 | 33 | 12 | 47.5 | 4.22 | 31.3 | 6.13 | 36 | 16.5 | 66.1 | 12.6 |
| NC(=O)c1sc(-n2cnc3cc(C(F)(F)F)ccc32)cc1OCc1ccccc1Br | 0.79 | 0.92 | 1.05 | 1.6 | 2.97 | 3.26 | 3.31 | 2.33 | 1.83 | 1.36 |
| CCn1c(-c2nonc2N)nc2c(C#CC(C)(C)O)ncc(OCC3CCNCC3)c21 | 13.7 | 6.21 | 27.5 | 4.34 | 19.9 | 4.16 | 19 | 2.47 | 7.78 | 2.29 |
| Cc1cc(-c2ccco2)cc(C)c1/C=C/c1cncc(-c2nn[nH]n2)c1 | 1.58 | 0.76 | 1.41 | 0.75 | 1.35 | 0.67 | 0.7 | 1.44 | 0.92 | -0.24 |
| Nc1nonc1-c1nc2cnccc2n1C1CCCCC1 | 78.4 | 42.4 | 83.4 | 52.1 | 86.4 | 40.9 | 81.4 | 70 | 92.6 | 6.78 |
| COc1cc2c(cc1Nc1nc(Nc3ccsc3C(N)=O)c3cc[nH]c3n1)N(C(=O)CN(C)C)CCC2 | 26.1 | 3.13 | 23.2 | 7.13 | 34.8 | -6.28 | -1.3 | 0.29 | 7.85 | 0.38 |
| CCn1c(-c2nonc2N)nc2c(C#CCN)ncc(OCCCN)c21 | 48.7 | 10.6 | 53.7 | 20.1 | 68.3 | 24.4 | 72.9 | 7.65 | 48.5 | 1.06 |
| NS(=O)(=O)c1ccc(-c2ccc3c(NC(=O)C4CC4)n[nH]c3c2)cc1 | 2.34 | 0.8 | 1.01 | 1.47 | 0.59 | 0.4 | 1.28 | 0.45 | 2.46 | 1.52 |
| COc1cccc(-n2ncc3c(N/N=C/c4ccncc4)ncnc32)c1 | 9.67 | 4.97 | 19.4 | 3.51 | 7.17 | 1.43 | 4.26 | 2.35 | 4.92 | 2.25 |
| CCn1c(-c2nonc2N)nc2c(C#CC(C)(C)O)ncc(OC[C@@H]3CCCN3)c21 | 12.4 | -0.51 | 10 | -0.68 | 23.3 | 3.35 | 24.9 | 2.02 | 13.3 | -0.15 |
| CCn1c(-c2nonc2N)nc2c(C#CC(C)(C)O)nc(O[C@@H](CN)c3ccccc3)cc21 | 51.7 | 11.5 | 59.4 | 19.1 | 71.6 | 18 | 69.5 | 15.4 | 69.9 | 4.01 |
| COc1cc(C=NNc2ncnc3c2cnn3Cc2ccccc2)ccc1O | 5.87 | -0.21 | 1.36 | 1.68 | 3.82 | 1.86 | 3.94 | -0.6 | 1.82 | -1.29 |

— ChEMBL document CHEMBL1961873, “Compounds: GSK PKIS; Assays: Nanosyn kinase panel” (2012)
